Screens deposited in PubChem BioAssay by several laboratories.
TWEAK Fn14 block – inhibitors of TWEAK-Fn14 interaction signaling. TWEAK-stimulated Fn14 reporter cells, luciferase luminescence, 8 h. 2% of 360,000 active. inhibition, % at 10 µM; in the data active = inhibition above about 50%
HSP90 inh – blocks HSP90-mediated luciferase refolding in reticulocyte lysate. Rabbit reticulocyte lysate, luciferase refolding luminescence, 3 h. inhibition, % at 5.6 µM. 0.91% of 290,000 active;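 active = inhibition above the screen-wide mean plus 3 SD, computed separately per campaign, cut at about 16% in these data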;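 also: inhibitors lower the luminescence because luciferase stays unfolded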
LGR2 antag – inhibitors of bursicon-induced Drosophila LGR2 receptor cAMP signaling; AID 720647; 0.35% of 380,000 active; inhibition, % at 9.99 µM; HEK293 LGR2, CRE-luciferase, bursicon-stimulated, 4 h;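 active = drop in luminescence signal, shown as inhibition above about 50% in the replicate tests, limit read from the data, passing the limit was not always enough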;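 also: agonist challenge used bursicon conditioned medium at about half maximal strength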
EBV LMP1 NFkB – Epstein-Barr LMP1 NF-kappaB reporter inhibition | AID 504558 | inhibition, % at 12.5 µM | 0.69% of 350,000 active | LMP1-induced NF-kappaB luciferase reporter cells, luminescence; in the data active = inhibition above about 41%
TROY signal inh – blocks TROY-dependent signaling in reporter cells; Q293 LMP1-TROYcd NF-kB luciferase reporter, 4 h; inhibition, % at 10 µM; 0.98% of 360,000 active; AID 1347056;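 active = compounds whose plate-normalised and pattern-corrected inhibition of the luciferase reporter signal at the single screening dose is 50% or more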
aDG glyco up – alpha-DG glycosylation activation; activation, % at 10 µM; Pro5-aDG cells, alpha-DG glycosylation AlphaScreen (IIH6); 0% Pro5, 100% B10-LARGE cell signal; AID 624168; 0.22% of 360,000 active;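 active = activation of at least 8% versus controls, or a plate z-score of at least 8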;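 also: Pro5 are CHO cells carrying HIG-tagged alpha-DG that lacks glycosylation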
Of the large screens only hits and unclear results are named; the others gave an inactive call; ! = a repeat was not active. Sampled rows, rich in hits. Any-hit rate of the full collection: about 2.6%.

Cc1ccc(S(=O)(=O)c2nc(S(C)(=O)=O)sc2NCC2CCCO2)cc1 (stereo not drawn)	TWEAK Fn14 block 87.2 (no result: LGR2 antag, TROY signal inh)
CCCNC(=O)N1CC(=O)N2[C@H](CO)[C@@H](c3ccc(C#CCC4CCCC4)cc3)[C@@H]2C1	none (no result: TWEAK Fn14 block, HSP90 inh, EBV LMP1 NFkB, TROY signal inh, aDG glyco up)
CCCNC(=O)C[C@@H]1CC[C@H]2[C@@H](COc3ccc(NC(=O)Nc4ccccc4)cc3C(=O)N2C)O1	none (no result: TWEAK Fn14 block, HSP90 inh, EBV LMP1 NFkB, TROY signal inh, aDG glyco up)
C[C@@H]1CCCCO[C@H](CN(C)S(=O)(=O)c2cccs2)[C@@H](C)CN([C@H](C)CO)C(=O)c2cc(NC(=O)c3ccncc3)ccc2O1	none (no result: TWEAK Fn14 block, HSP90 inh, EBV LMP1 NFkB, TROY signal inh, aDG glyco up)
O=C(NCc1ccccn1)C1CCN(S(=O)(=O)c2ccccc2)CC1	TWEAK Fn14 block 88 (no result: LGR2 antag, TROY signal inh)
CO[C@H]1CN(C)C(=O)c2cc(NC(C)=O)ccc2OC[C@@H](C)N(CCc2ccccc2)C[C@@H]1C	none (no result: TWEAK Fn14 block, HSP90 inh, EBV LMP1 NFkB, TROY signal inh, aDG glyco up)
CCCC(=O)Nc1ccc2c(c1)C(=O)N(C)[C@@H]1CC[C@@H](CC(=O)NCCc3ccncc3)O[C@H]1CO2	none (no result: TWEAK Fn14 block, HSP90 inh, EBV LMP1 NFkB, TROY signal inh, aDG glyco up)
O=C(CSc1nc(O)cc(=O)n1-c1ccccc1)Nc1nc2ccccc2s1	TROY signal inh 64
O=C(O)c1ccc(Nc2ncnc3scc(-c4ccccc4)c23)cc1	TWEAK Fn14 block 55
O=C(Nc1cccc(F)c1)N1CC(=O)N2[C@H](CO)[C@H](c3ccc(-c4ccccc4F)cc3)[C@H]2C1	none (no result: TWEAK Fn14 block, HSP90 inh, EBV LMP1 NFkB, TROY signal inh, aDG glyco up)
O=C(c1noc2c1CSc1ccccc1-2)N1CCN(c2ccc(Cl)cc2)CC1	EBV LMP1 NFkB 68.3
O=C(Nc1ccc2c(c1)OCO2)c1cc(C2CCCCN2S(=O)(=O)Cc2ccccc2)on1 (stereo not drawn)	TROY signal inh 63.6 (no result: HSP90 inh, EBV LMP1 NFkB)
CN(CC(=O)Nc1ccc(F)cc1)C(=O)C1Cc2ccccc2CN1S(C)(=O)=O (stereo not drawn)	none (no result: HSP90 inh)
CCCC#Cc1cnc2c(c1)C(=O)N([C@H](C)CO)C[C@@H](C)[C@@H](CN(C)C(=O)C1CCC1)O2	none (no result: TWEAK Fn14 block, HSP90 inh, EBV LMP1 NFkB, TROY signal inh, aDG glyco up)
CN=c1scc(C)n1/N=C/c1ccc(O)c(O)c1O	none (no result: LGR2 antag)
COc1ccc(C(=O)NCCn2cc(SCC(=O)N3CCOCC3)c3ccccc32)cc1	HSP90 inh 47, TROY signal inh 67
CCCn1cc(SCC(=O)Nc2nnc(C)s2)c2ccccc21	none
CC(C)Cn1c(C(C)C)nc([N+](=O)[O-])c1S(=O)(=O)c1ccc(F)cc1	TWEAK Fn14 block 50 (no result: LGR2 antag)
CC(C)N1CCN(c2ccc(OC[C@H]3CO[C@](Cn4cncn4)(c4ccc(Cl)cc4Cl)O3)cc2)CC1	EBV LMP1 NFkB 56 (no result: HSP90 inh)
C[C@@H]1CN([C@H](C)CO)C(=O)c2cc(NC(=O)Cc3ccccc3)ccc2O[C@@H](C)CCCCO[C@@H]1CN(C)C(=O)C1CCCCC1	none (no result: TWEAK Fn14 block, HSP90 inh, EBV LMP1 NFkB, TROY signal inh, aDG glyco up)
CCn1nc([N+](=O)[O-])c(C(C#N)c2nc3cc(C(F)(F)F)ccc3s2)c(Cl)c1=O (stereo not drawn)	TROY signal inh 65
COc1cc(NC(=O)c2ccnc(N)c2)cc(C(=O)Nc2cccc(C(F)(F)F)c2)c1	none (no result: HSP90 inh)
Cc1nn(C)c(C)c1S(=O)(=O)N1CCC(C(=O)Nc2ccc3c(c2)OCCO3)CC1	TWEAK Fn14 block 78.9, TROY signal inh 66.0
O=[N+]([O-])c1cccc(S(=O)(=O)Nc2ccc(S(=O)(=O)N3CCCC3)cc2)c1	none
CCCN(C[C@@H]1N[C@@H](CO)[C@H]1c1ccc(-c2cccnc2)cc1)C(C)=O	none (no result: TWEAK Fn14 block, HSP90 inh, EBV LMP1 NFkB, TROY signal inh, aDG glyco up)
COc1ccccc1CN1C[C@@H](C)[C@@H](OC)CN(C)C(=O)c2cc(NC(C)=O)ccc2OC[C@@H]1C	none (no result: TWEAK Fn14 block, HSP90 inh, EBV LMP1 NFkB, TROY signal inh, aDG glyco up)
CN1c2ccccc2C(C)(C)[C@]12C=Cc1cc(O)ccc1O2	TWEAK Fn14 block 102
O=C(C[C@H]1CC[C@@H]2[C@H](COC[C@H](O)CN2Cc2cc(F)ccc2F)O1)N[C@@H]1CCN(Cc2ccccc2)C1	none (no result: TWEAK Fn14 block, HSP90 inh, EBV LMP1 NFkB, TROY signal inh, aDG glyco up)
CCOc1ccc(N(C)S(=O)(=O)c2ccc(C)c(C(=O)OCC(=O)c3c[nH]c4ccccc34)c2)cc1	TWEAK Fn14 block 79
COCC#Cc1cnc2c(c1)C(=O)N([C@H](C)CO)C[C@H](C)[C@@H](CN(C)C(=O)NC1CCCC1)O2	none (no result: TWEAK Fn14 block, HSP90 inh, EBV LMP1 NFkB, TROY signal inh, aDG glyco up)
COC(=O)N1C(=O)[C@@](c2ccccc2)(C(C)C)N1C(=O)OC	TWEAK Fn14 block 61 (no result: LGR2 antag)
c1ccc(-c2nnc(NC3=NCCC3)o2)cc1	TWEAK Fn14 block 53, HSP90 inh 17
Fc1nc(F)c(F)c(NCCCNc2c(F)c(F)nc(F)c2F)c1F	TROY signal inh 50.2
Nc1ccc(-c2cnc(N)c(C(=O)c3cccnc3)n2)cn1	TWEAK Fn14 block 79, EBV LMP1 NFkB 67 (no result: HSP90 inh, LGR2 antag)
CCN(CC(=O)Nc1ccc(NC(C)=O)cc1)C(=O)c1ccc(COc2ccc(C(C)(C)C)cc2)cc1	TWEAK Fn14 block 53 (no result: HSP90 inh)
COc1cc2c(cc1NC(=O)C(Cl)Cl)-c1ccc(NC(=O)C(Cl)Cl)cc1C2	TWEAK Fn14 block 81.1 (no result: HSP90 inh)
CCCC(=O)Nc1ccc2c(c1)C(=O)N(C)[C@@H]1CC[C@@H](CC(=O)NCC3CCCCC3)O[C@@H]1CO2	none (no result: TWEAK Fn14 block, HSP90 inh, EBV LMP1 NFkB, TROY signal inh, aDG glyco up)
C/C=C/c1ccc2c(c1)O[C@@H](CN(C)C(=O)Cc1cccnc1)[C@H](C)CN([C@@H](C)CO)S2(=O)=O	none (no result: TWEAK Fn14 block, HSP90 inh, EBV LMP1 NFkB, TROY signal inh, aDG glyco up)
